CYP2C19 inhib = inhibitors of human CYP2C19; P33261; CYP2C19 Supersomes, luciferin-H EGE luminescence, 30 min; inhibition, % at 5 µM; 21% of 96,000 active;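 active = CYP2C19 inhibition above a set limit at 5 µM in the primary screen, cut at about 50% in these data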;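 note: plate controls were negative control wells for no effect and 2.5 mM tranylcypromine positive control for full effect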
Target sequence (P33261 whole entry, looked up): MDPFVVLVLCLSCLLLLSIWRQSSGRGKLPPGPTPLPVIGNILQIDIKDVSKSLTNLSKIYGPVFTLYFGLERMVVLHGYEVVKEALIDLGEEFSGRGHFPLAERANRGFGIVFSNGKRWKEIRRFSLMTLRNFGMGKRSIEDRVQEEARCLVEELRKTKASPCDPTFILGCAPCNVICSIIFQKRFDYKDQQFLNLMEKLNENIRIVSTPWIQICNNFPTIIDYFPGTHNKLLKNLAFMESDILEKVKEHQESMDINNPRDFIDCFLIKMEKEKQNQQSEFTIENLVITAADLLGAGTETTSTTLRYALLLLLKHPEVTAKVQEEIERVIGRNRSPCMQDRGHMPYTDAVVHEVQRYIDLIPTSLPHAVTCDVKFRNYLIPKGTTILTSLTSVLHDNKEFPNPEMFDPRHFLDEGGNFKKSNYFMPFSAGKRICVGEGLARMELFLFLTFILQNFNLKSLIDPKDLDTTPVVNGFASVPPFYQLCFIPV
PostGolgi yeast = growth inhibition of a yeast mutant, post-Golgi transport screen; post-Golgi transport phenotypic cell assay; inhibition, % at 10 µM; 0.9% of 98,000 active;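 note: yeast cells grown in 1536-well plates; yeast grown about 18 h at 30C before absorbance read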
CYP2C9 act = activators of human CYP2C9; P11712; recombinant CYP2C9, luciferin-H conversion, luminescence; stronger effect = higher value; factor 1 = untreated enzyme, 0 = blocked; activation factor at 5 µM; 1.4% of 96,000 active;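 active = activation factor of 2 or more for CYP2C9 at a 5 µM dose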;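 note: 0 = sulfaphenazole-blocked wells and 1 = vehicle-only wells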
CYP2C19 act = increases human CYP2C19 enzyme activity | P33261 | recombinant CYP2C19, luciferin-H EGE luminescence; stronger effect = higher value; 0 = fully inhibited enzyme, 1 = untreated enzyme | activation factor at 5 µM | 96,000 tested, under 10 active;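 active = activation factor of at least 2 at 5 µM in the primary screen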;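 note: 0 = wells with 2.5 mM tranylcypromine and 1 = vehicle-only wells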
CYP2C9 inhib = blocks human cytochrome P450 2C9; P11712; CYP2C9 Supersomes, luciferin-H conversion, luminescence; inhibition, % at 5 µM; 20% of 96,000 active; AID 777;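 active = blocking of liver enzyme CYP2C9 beyond about 50% at 5 µM, limit read from the data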
PostGolgi ctrl = growth of the yeast control strain, post-Golgi counter-screen; inhibition, % at 10 µM; 5% of 98,000 active; AID 738; efflux-deficient yeast background strain, growth absorbance A615, 16 h
Numbers without * were called inactive; nt = no result given. Only some compounds are listed: those with a hit (about 32% of all), similar ones and a draw of the others. Cut-off read from the data, not from the text of the source, unless noted: active = inhibition above about 30%; inactive = the rest.

SMILES | CYP2C19 inhib | PostGolgi yeast | CYP2C9 act | CYP2C19 act | CYP2C9 inhib | PostGolgi ctrl
Oc1ccc(Br)cc1-c1nc2cnccn2c1NC1CCCC1 | 40 | 6 | 0.5 | 0.6 | 50 | 63*
COc1c(S(=O)(=O)N2CCN(c3ccc(F)cc3)CC2)ccc(Cl)c1Cl | 61* | 8 | 0.9 | 0.4 | 14 | 29
COc1cc2c(cc1OC)-c1cc(OCc3cccnc3)nc(=O)n1CC2 | 1 | -4 | 1 | 1 | 4 | 0
Cc1c(-c2ccccc2)[n+](=O)c(-c2ccco2)c(C)n1[O-] | 87* | -5 | 1 | 0.1 | -4 | 6
O=C(CCc1ccccc1)Nc1nc2n(n1)C(c1ccc(Cl)cc1)CC(=O)N2 (stereo not given) | 11 | -4 | 1.1 | 0.9 | -5 | 46*
COC(=O)C1=C(CSc2nnnn2C)NC(=O)NC1c1cc(C)ccc1C (stereo not given) | 33 | -4 | 0.6 | 0.7 | 38 | 5
CCOC(=O)C1C(=O)Oc2ccc3ccccc3c2C1C1CCOC1=O (stereo not given) | 60* | -5 | 1.8 | 0.4 | -81 | 2
O=C(CSc1nc(Nc2ccccc2)nc(N2CCOCC2)n1)Nc1ccc([N+](=O)[O-])cc1 | 53* | 44* | 0.2 | 0.5 | 77* | 17
CCN1CCN(c2nc(C)c3c(n2)CCCC3=O)CC1 | -18 | 1 | 0.9 | 1.2 | 12 | 4
c1ccc(-c2cn3c4c(sc3n2)CCCC4)cc1 | 57* | -5 | 0.8 | 0.4 | 19 | 13
CC(C)OC(=O)CSc1nnc2n1C(C)(C)Cc1ccccc1-2 | 49 | -10 | 0.5 | 0.5 | 53* | -4
O=C(OCC(=O)N1CCN(C(=O)c2ccco2)CC1)c1sc2ccccc2c1Cl | 23 | -6 | 0.9 | 0.8 | 15 | 12
CCn1c(C(=O)Nc2ccsc2C(=O)OC)cc2sc(Cl)cc21 | 6 | 4 | 0.8 | 0.9 | 20 | -3
CCOC(=O)C1CCCN(C(=O)CCNS(=O)(=O)c2ccc3c(c2)CCC(=O)N3)C1 (stereo not given) | -18 | -5 | 1 | 1.2 | 1 | -5
Brc1ccc(-c2nn3c(Cc4ccccc4)nnc3s2)o1 | 68* | 1 | 0.9 | 0.3 | 13 | 14
Cc1ccccc1-c1nnc(SCCOc2ccc3c(C)cc(=O)oc3c2)o1 | 25 | 9 | 0.7 | 0.8 | 27 | 27
O=C(CN1C(=O)CSc2ccccc21)N1CCc2ccccc21 | 82* | 2 | 0.6 | 0.2 | 40 | 1
CCCn1c(CNC(=O)c2ccccc2)nc2ccccc21 | 61* | 7 | 1 | 0.4 | 0 | 4
Cc1ccc(NC(=O)C(=O)NCc2ccc(/C=C(/C#N)C(=O)NCc3cccnc3)o2)cc1 | 12 | 15 | 0.4 | 0.9 | 58* | 20
COc1ccc(-c2cc(C(F)(F)F)c3c(=O)n(-c4ccccc4)[nH]c3n2)cc1 | -5 | 13 | 0.4 | 1 | 63* | 33*
CCCCS(=O)(=O)Nc1ccc2c(c1)ncn2C1CCCCC1 | 11 | 15 | 0.2 | 0.9 | 85* | -2
CCCC1Cc2c(sc3nc(SC)nc(N)c23)CO1 (stereo not given) | 38 | 3 | 0.9 | 0.6 | 11 | 15
O=C(Cc1ccc(F)cc1)Nc1ccc(F)c([N+](=O)[O-])c1 | 56* | 0 | 0.7 | 0.4 | 28 | 10
COc1cccc(NC(=O)CSc2nnc(CN3CCOCC3)n2C)c1 | -3 | -5 | 1.1 | 1 | -14 | -1
COc1ccccc1N1CCN(C(=O)c2ccc(S(=O)(=O)N3CCCC3)cc2)CC1 | 15 | 0 | 0.7 | 0.8 | 34 | 7
SMILES | CYP2C19 inhib | PostGolgi yeast | CYP2C9 act | CYP2C19 act | CYP2C9 inhib | PostGolgi ctrl
NC(=O)C1CCN(c2ncnc3c(-c4ccccc4)nsc23)CC1 | -2 | -6 | 0.9 | 1 | 13 | 26
O=C(Cn1c(=O)sc2ccccc21)NCCOc1ccccc1F | nt | 8 | nt | nt | nt | 0
O=S1(=O)C=C(SCc2ccccc2)Nc2ccccc21 | 68* | -1 | 0.4 | 0.3 | 63* | 10
O=C(CCC(=O)c1ccc(Cl)cc1)OCC(=O)c1ccccc1 | 8 | -12 | 1.1 | 0.9 | -14 | 11
COc1ccc(CC(=O)NCCN2CCCC2)cc1 | 2 | 0 | 0.9 | 1 | 5 | -4
CCc1cccc(NC(=O)CN(C)S(=O)(=O)c2cnc[nH]2)c1 | 95* | -2 | 0.1 | 0 | 95* | 6
O=C(c1ccc2c(c1)C(=O)N(Cc1ccco1)C2O)N1CCOCC1 (stereo not given) | -1 | -6 | 1 | 1 | -4 | -2
CC(=O)c1cccc(NC(=O)N2CCC(c3nnc(SCC(N)=O)n3C)CC2)c1 | 5 | -9 | 1 | 1 | -4 | -10
O=C(CCn1nnc2ccccc21)N1CCC(O)(c2cccc(F)c2)CC1 | 43 | -7 | 0.5 | 0.6 | 52* | -2
CC(C)CC(c1nnnn1C1CCCC1)N1CCN(c2ccccc2F)CC1 (stereo not given) | -1 | 72* | 0.9 | 1 | 9 | 87*
CCOC(=O)c1c(NC(=O)CN(CC)CC)sc2c1CCC2 | 12 | -8 | 0.5 | 0.9 | 52* | 15
O=C(Nc1cccnc1)C1CC(c2ccccc2O)=NO1 (stereo not given) | 80* | -1 | 0.5 | 0.2 | 51* | 11
CCC(C)N(C(=O)COC(=O)c1[nH]c(C)c(C(C)=O)c1C)C1CCS(=O)(=O)C1 (stereo not given) | -9 | nt | 1.1 | 1.1 | -10 | nt
Cc1sc2nc(C)n(/N=C/c3ccc(O)cc3)c(=O)c2c1C | 0 | 11 | 0.9 | 1 | 7 | 0
CC(=O)Cc1nsc(NC(=O)c2cccs2)n1 | -9 | 4 | 1 | 1.1 | -4 | 7
OC1(c2ccc(F)cc2)CCN(Cc2nnnn2Cc2cccs2)CC1 | 75* | 14 | 0.4 | 0.3 | 60* | 9
CCOCCCNc1ncnc2c1[nH]c1ccccc12 | 60* | 1 | 0.6 | 0.4 | 39 | -1
CCN(CC(=O)Nc1cc(C)nn1-c1nc(C)cc(C)n1)Cc1ccccc1 | 69* | -11 | 0.2 | 0.3 | 83* | 11
CC(C)NC(=O)c1ccc(N2CCOCC2)nc1 | 14 | 2 | 0.7 | 0.9 | 29 | 17
O=C(NC1CCCc2ccccc21)C1CCN(S(=O)(=O)c2cnc[nH]2)CC1 (stereo not given) | 44 | -3 | 0.3 | 0.6 | 70* | -7
O=C(C1CCC1)N(CCc1ccccc1)Cc1nc2ccccc2c(=O)[nH]1 | 64* | -4 | 0.1 | 0.4 | 85* | 9
Nn1c(SC/C=C/c2ccccc2)nnc1-c1ccncc1 | 54* | 18 | 0.9 | 0.5 | 11 | 3

Compound activity deposited in PubChem BioAssay by several laboratories.
